Laboratory results from ChEMBL document CHEMBL3988442, “University of Dundee, Small-Polar-MMV Screening Library” (2021).
Among all 48,000 compounds or so, about 13,000 (27%) showed an effect of 50% or more. This is one part of the list.

Test system: Wolbachia pipientis
Experiment: Anti-Wolbachia Cell-Based Screen
Assay type: functional
Design: scale not given: in the data most compounds retested in dose-response had high values
Conditions: 5 µM

SMILES | Percent Effect [%]
NC(=O)N1CCCN(CC(=O)NCCc2c(F)cccc2F)CC1 | -7.896
Cc1cc(F)cc(CN2CCCn3nc(CNS(C)(=O)=O)cc3C2)c1 | -6.917
CNC(=O)CN1CCC(CN(C)CCSc2ccccc2)CC1 | 112.7
CCC(O)CNC(=O)C1(N(C)Cc2ccccc2)Cc2ccccc2C1 (stereo unspecified) | -9.431
Cc1nnc2n1CCN(CC(=O)NC(C)c1ccc3ccccc3c1)C2 (stereo unspecified) | -2.487
CS(=O)(=O)N1CCC(O)(Cn2c(C3CC3)nc3ccccc3c2=O)CC1 | -5.897
COc1ccc2cccc(CC(=O)NCc3n[nH]c(=O)[nH]3)c2c1 | 5.869
CCNC(=O)[C@@H]1C[C@@H](NC(=O)Cc2ccncc2)CN1Cc1ccsc1 | -6.435
CN(CC(=O)NCc1ccccn1)C1CCCN(c2cccnn2)C1 (stereo unspecified) | 106.6
CCOc1ccc(N2CCCN=C2NC(=O)c2ccccc2C)cc1 | -3.123
O=C(O)C(F)(F)F.c1ccc(Cn2cc3c(n2)C(COCC2CC2)OCC3)nc1 (stereo unspecified) | -17.74
Cc1cccc(CC(=O)N2CCCC(c3n[nH]c4nccnc34)C2)c1 (stereo unspecified) | 102.4
CC(=O)c1cn(CC(=O)N2CCCC(O)(CO)C2)c2ccccc12 (stereo unspecified) | -9.342
COCCN1CCC2(CCN(CC3CC3)CC2)C1=O.O=C(O)C(F)(F)F | -9.065
COc1cccc(CN2CCCC3(CCN(C(=O)N4CCCC4)C3)C2)c1.O=C(O)C(F)(F)F (stereo unspecified) | 81.34
CCn1ncnc1C(C)NC(=O)COc1ccc(Cl)cc1Cl (stereo unspecified) | -23.74
Cn1cc(C(=O)NC2CCN(Cc3ccn(C)c(=O)c3)CC2)cn1 | -2.603
COCc1cc(N(CC(F)F)C2CC2)n2ncnc2n1 | -15.21
COCC1CN(C(=O)Nc2cc(Cl)cc(Cl)c2)CCO1 (stereo unspecified) | -11.38
CN(CCc1ccncc1)C1CCCN(Cc2noc(C3CC3)n2)C1 (stereo unspecified) | 107.5
O=C(C1CCC1)N1C[C@@H]2CN(Cc3ccncc3)C(=O)[C@@H]2C1.O=C(O)C(F)(F)F | 108.5
Clc1cc(Cl)cc(CN2CCC(NCc3ncc[nH]3)CC2)c1 | 21.36

SMILES | Percent Effect [%]
CCCC(=O)N1CCCN(C(=O)Nc2ccc(C)s2)CC1 | 4.138
Cc1ccc(OCCCNC(=O)C(C)Sc2nncn2C)cc1 (stereo unspecified) | -12.11
Cc1cccc(-c2ccc(C(=O)NCCN(C)C3CC3)c(=O)[nH]2)c1 | -2.901
Cc1ccc(S(=O)(=O)N(C)CC(C)O)c(F)c1 (stereo unspecified) | 4.809
CN(C)c1cc(C(=O)N2CCN(c3cnccn3)CC2)ccn1 | -5.802
CCCNC(=O)COc1cc(C)c2c(C)nn(-c3ccccc3)c2n1 | 102.4
CNc1cccc(CC2COCCN(C(=O)c3cnn(C)c3)C2)n1 (stereo unspecified) | 151.8
CC(Nc1ccc(Oc2cccc(C#N)c2)cc1)C(=O)NC1CC1 (stereo unspecified) | 1.244
O=C(NCc1ccccc1)N1CCC(Oc2ncccc2Br)CC1 | -0.9975
COCCN1CCC2(CC1)CC(NCc1cncn1C)c1ccccc12.O=C(O)C(F)(F)F.O=C(O)C(F)(F)F (stereo unspecified) | -4.638
COc1ccc(CN[C@H]2CC[C@@]3(CCC(=O)N3)CC2)cc1.O=C(O)C(F)(F)F | 13.86
CCc1nc(C)c([C@H]2CN(C)C[C@@H]2C(=O)Nc2ccc(OC)cc2)[nH]1 | 7.798
CN(c1nc(Cn2cnccc2=O)cs1)C1CC1 | 6.38
COc1cccc(CNCc2nc3ccccc3c(=O)[nH]2)c1 | 145
CCOc1ccc(S(=O)(=O)NCCc2ccc(N(C)C)cc2)cc1F | 9.493
Cc1cc(CC(C)Nc2nc(C3CCCC3)nc3c2cnn3C)[nH]n1 (stereo unspecified) | 4.574
c1ccc2sc(CN3CCOC(Cn4cccn4)C3)nc2c1 (stereo unspecified) | 18.8
Cc1ccc(O)c(CN2CCCCC2CCN2CCOCC2)c1 (stereo unspecified) | 102.9
CC(C)CN1C[C@@H]2OCC(=O)N(c3ccccc3)[C@@H]2C1 | -2.791
Cc1cnn(CC2CCCCN2CCC(=O)Nc2cc(C)on2)c1 (stereo unspecified) | 2.664
O=C(CC1CCCCC1)N1CCC(O)(C(F)(F)F)C1 (stereo unspecified) | -0.05196
COC(=O)CCC(=O)N1CCCC2(CCCN2Cc2cccc(F)c2)C1.O=C(O)C(F)(F)F (stereo unspecified) | 107.2

SMILES | Percent Effect [%]
Cc1oc(-c2ccoc2)nc1CN1CCCCC1CCn1cccn1 (stereo unspecified) | 3.711
OC[C@H]1CCCN1c1nccc(-c2cncnc2C2CCCCC2)n1 | 101.1
CCc1ncc(C(=O)NC(C)(C)CC)s1 | -4.681
Cc1cccc(N2CC[C@@H]3[C@@H](CO[C@H]3CNS(C)(=O)=O)C2)n1 | -14.44
CCCOC(=O)C(C)Sc1nnnn1C1CCOCC1 (stereo unspecified) | -23.26
CNC(=O)CN1CCO[C@H]2CN(CC3CCOC3)C[C@H]21.O=C(O)C(F)(F)F.O=C(O)C(F)(F)F (stereo partly specified) | 19.99
O=C(c1cccs1)N1CCCC(c2cc(C(F)F)n3ncnc3n2)C1 (stereo unspecified) | 74.84
COCCC1(CNC(=O)NCC2CCC2)CCC1 | -13.86
OC1(CN2CCOC(CNc3cccnn3)C2)CCCCC1 (stereo unspecified) | 90.58
CC(C)CNC(=O)COc1cccc[n+]1[O-] | -1.693
CCO[C@@H]1CC[C@H]2[C@H]1OCCN2Cc1ccc(F)cc1 | 96.26
CSc1cccc(CN(C)C(=O)C2CC(=O)N(CCN(C)C)C2)c1 (stereo unspecified) | 0.2115
CC(=O)NCCN1CCC(c2cccs2)CC1 | -11.86
O=C(CCC1CCCN(C(=O)CCN2CCCCO2)C1)N1CCCC1 (stereo unspecified) | 3.672
CC(C)N(CC(N)=O)Cc1csc(-c2ncccn2)n1 | 8.567
CC(C)COCC(NC(=O)c1cc[nH]n1)c1ccco1 (stereo unspecified) | 4.731
OCc1ccc(-c2c(-c3ccccc3)ncn2CCN2CCOCC2)o1 | 6.374
COCCC1(CNC(=O)NC2CCCN(C)C2)CC1 (stereo unspecified) | -18.26
O=C(NCc1cccnc1)[C@@H]1CC[C@@H]2[C@@H](CCN2c2ncccn2)O1.O=C(O)C(F)(F)F.O=C(O)C(F)(F)F | 3.562
CN1CCN(C(=O)c2ccc(Cn3cc(Br)cn3)cc2)CC1 | -6.635
Cc1nc(-c2ccccc2)n(CC(=O)NCC(C)C)n1 | -0.5584
CCc1c(C)nc(SCc2ccccn2)[nH]c1=O | 110.7
